The values that follow come from PMC7862700, “An all-to-all approach to the identification of sequence-specific readers for epigenetic DNA modifications on cytosine”.

What all share (experiment): DAPPL (digital affinity profiling via proximity ligation, sequencing); 10 mM Tris-HCl pH 7.5, 50 mM NaCl, 1 mM DTT, 4% glycerol, room temperature, 30 min; GST-TFs on glutathione beads, 16-mer random dsDNA library, 0.1% formaldehyde crosslink after washing; high values mean tight binding
Assay [1] addresses T1, FLI1 (Homo sapiens, UniProt Q01543 1-452).
T1 sequence: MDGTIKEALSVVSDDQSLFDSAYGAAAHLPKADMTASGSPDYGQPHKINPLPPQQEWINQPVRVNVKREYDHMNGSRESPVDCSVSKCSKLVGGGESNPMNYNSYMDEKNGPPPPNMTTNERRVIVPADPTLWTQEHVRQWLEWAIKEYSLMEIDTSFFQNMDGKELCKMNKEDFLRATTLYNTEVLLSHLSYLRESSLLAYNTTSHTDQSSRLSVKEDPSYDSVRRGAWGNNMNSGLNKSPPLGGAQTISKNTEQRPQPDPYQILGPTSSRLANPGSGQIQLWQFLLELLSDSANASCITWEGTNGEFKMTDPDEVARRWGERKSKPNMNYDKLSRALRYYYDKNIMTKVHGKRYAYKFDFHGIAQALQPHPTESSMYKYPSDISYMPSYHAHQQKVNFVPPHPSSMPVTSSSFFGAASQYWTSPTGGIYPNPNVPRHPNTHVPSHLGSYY
As to conditions: protein: recombinant; tags: N-terminal GST; dsDNA, one strand shown. A digest of the protocol:
(§1)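 Pools of DNA-barcoded human transcription factors, expressed in yeast as GST fusions on glutathione beads and combined with a tag-only sample, were incubated with 200 nmole of a 16-mer random double-stranded DNA library. Incubation took 30 min at room temperature in Tris/NaCl/DTT/glycerol buffer and was followed by washing, 0.1% formaldehyde crosslinking, proximity ligation (BsaI/T4 ligase, 1 h, 37 °C), PCR amplification and sequencing on an Illumina NextSeq500. Binding signal is the ratio of a hexamer's read frequency for a factor to its frequency for the tag-only sample.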

Assay [2] deals with T2, ELK1 (Homo sapiens, UniProt P19419 1-428).
T2 sequence: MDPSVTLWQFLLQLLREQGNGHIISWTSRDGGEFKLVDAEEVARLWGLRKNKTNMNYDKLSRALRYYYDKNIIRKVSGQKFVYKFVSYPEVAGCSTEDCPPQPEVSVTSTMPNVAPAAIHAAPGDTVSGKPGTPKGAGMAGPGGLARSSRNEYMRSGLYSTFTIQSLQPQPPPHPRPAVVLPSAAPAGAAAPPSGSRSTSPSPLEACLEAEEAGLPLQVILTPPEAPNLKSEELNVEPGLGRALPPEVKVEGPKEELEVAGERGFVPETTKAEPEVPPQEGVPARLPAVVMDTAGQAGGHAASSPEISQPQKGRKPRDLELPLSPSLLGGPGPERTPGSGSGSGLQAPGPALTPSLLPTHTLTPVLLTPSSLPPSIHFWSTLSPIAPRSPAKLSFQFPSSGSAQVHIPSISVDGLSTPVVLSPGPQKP
The settings on record: protein: recombinant; tags: N-terminal GST; dsDNA, one strand shown. Put shortly: as §1

In assay [3] the target is T3, GABPA (Homo sapiens, UniProt Q06546 1-454).
T3 sequence: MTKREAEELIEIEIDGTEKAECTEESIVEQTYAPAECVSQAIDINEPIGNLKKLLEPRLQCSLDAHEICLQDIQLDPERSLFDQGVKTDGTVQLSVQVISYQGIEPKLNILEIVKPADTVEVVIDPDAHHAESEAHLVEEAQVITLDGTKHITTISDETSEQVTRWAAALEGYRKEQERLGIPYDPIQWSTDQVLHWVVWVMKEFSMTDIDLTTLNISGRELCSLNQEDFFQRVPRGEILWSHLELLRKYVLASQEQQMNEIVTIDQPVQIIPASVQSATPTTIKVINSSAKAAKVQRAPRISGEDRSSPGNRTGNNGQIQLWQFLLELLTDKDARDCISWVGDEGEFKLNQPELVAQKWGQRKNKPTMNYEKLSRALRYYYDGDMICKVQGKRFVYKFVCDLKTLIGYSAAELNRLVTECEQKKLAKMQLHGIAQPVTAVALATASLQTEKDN
The settings on record: protein: recombinant; tags: N-terminal GST; dsDNA, one strand shown. Put shortly:
as §1

Assay [4] has as its target T4, ERG (Homo sapiens, UniProt P11308 1-479).
T4 sequence: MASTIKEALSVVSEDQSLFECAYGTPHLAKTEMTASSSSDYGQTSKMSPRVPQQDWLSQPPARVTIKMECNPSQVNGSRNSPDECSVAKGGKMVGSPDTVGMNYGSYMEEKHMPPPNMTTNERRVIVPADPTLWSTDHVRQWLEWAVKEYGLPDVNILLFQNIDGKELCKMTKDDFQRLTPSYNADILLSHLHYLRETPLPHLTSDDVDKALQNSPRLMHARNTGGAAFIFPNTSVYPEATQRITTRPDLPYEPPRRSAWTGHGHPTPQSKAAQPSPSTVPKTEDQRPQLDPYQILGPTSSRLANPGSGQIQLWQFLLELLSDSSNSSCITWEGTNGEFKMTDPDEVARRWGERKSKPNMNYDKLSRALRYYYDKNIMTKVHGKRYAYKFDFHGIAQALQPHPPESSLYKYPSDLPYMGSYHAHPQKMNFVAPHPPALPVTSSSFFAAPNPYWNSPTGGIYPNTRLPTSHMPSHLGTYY
As to conditions: protein: recombinant; tags: N-terminal GST; dsDNA, one strand shown. Put shortly: as §1

The target of assay [5] is ELF1 (Homo sapiens, UniProt P32519 1-619). As to conditions: protein: recombinant; tags: N-terminal GST; dsDNA, one strand shown. A digest of the protocol: as §1
Chain of ELF1 (P32519 whole entry): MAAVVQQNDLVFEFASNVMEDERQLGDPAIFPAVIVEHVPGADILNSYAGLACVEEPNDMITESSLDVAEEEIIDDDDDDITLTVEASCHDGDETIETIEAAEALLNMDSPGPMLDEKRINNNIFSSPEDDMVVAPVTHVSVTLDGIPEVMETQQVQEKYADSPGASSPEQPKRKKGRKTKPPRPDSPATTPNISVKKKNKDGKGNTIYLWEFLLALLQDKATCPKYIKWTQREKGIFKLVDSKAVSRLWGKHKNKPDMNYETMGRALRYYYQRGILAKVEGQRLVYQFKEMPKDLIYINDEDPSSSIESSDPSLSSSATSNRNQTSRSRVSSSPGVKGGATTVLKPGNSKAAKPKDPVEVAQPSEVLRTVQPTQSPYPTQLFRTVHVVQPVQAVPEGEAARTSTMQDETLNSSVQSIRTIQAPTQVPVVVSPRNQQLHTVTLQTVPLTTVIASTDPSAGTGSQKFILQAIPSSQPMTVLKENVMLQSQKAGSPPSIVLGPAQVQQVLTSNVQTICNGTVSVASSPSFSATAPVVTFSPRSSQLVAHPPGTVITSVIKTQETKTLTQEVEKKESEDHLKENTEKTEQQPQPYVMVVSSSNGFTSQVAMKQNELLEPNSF
For assay [6], the target named is T5, EHF (Homo sapiens, UniProt Q9NZC4 1-300).
T5 sequence: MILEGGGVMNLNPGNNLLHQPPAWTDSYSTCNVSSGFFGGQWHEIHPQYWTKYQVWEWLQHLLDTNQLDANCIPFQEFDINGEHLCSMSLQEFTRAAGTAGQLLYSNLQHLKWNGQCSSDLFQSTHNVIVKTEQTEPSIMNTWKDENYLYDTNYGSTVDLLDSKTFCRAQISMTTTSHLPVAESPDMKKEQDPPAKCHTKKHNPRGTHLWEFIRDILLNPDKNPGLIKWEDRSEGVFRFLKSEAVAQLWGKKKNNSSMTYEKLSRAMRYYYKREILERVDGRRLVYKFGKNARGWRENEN
The settings on record: protein: recombinant; tags: N-terminal GST; dsDNA, one strand shown. Put shortly:
as §1

Assay [7] deals with SPI1 (Homo sapiens, UniProt P17947 1-270). As to conditions: protein: recombinant; tags: N-terminal GST; dsDNA, one strand shown. A digest of the protocol:
as §1

Assay [8] deals with SPIB (Homo sapiens, UniProt Q01892 1-262). The settings on record: protein: recombinant; tags: N-terminal GST; dsDNA, one strand shown. A digest of the protocol: as §1
Chain of SPIB (Q01892 whole entry): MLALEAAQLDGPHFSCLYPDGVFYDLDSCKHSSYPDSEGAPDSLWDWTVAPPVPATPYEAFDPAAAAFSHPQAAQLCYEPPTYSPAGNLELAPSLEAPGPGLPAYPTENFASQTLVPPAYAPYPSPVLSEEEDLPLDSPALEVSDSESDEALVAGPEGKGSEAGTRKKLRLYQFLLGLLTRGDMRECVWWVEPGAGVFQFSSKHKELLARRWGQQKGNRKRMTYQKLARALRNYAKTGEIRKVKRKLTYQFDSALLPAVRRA
Assay [9] concerns the target T6, ELK3 (Homo sapiens, UniProt P41970 1-407).
T6 sequence: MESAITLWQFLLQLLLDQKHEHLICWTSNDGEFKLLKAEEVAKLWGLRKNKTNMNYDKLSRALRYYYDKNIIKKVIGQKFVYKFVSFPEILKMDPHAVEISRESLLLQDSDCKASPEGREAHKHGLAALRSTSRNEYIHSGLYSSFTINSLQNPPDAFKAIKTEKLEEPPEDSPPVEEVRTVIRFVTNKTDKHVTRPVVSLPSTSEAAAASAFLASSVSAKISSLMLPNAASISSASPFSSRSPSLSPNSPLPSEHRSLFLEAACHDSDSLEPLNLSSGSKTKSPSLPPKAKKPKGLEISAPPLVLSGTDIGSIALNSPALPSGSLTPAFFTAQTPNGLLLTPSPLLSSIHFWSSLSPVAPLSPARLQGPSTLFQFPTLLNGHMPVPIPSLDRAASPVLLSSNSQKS
As to conditions: protein: recombinant; tags: N-terminal GST; dsDNA, one strand shown. Put shortly:
as §1

Assay [10] addresses T7, FEV (Homo sapiens, UniProt Q99581 1-238).
T7 sequence: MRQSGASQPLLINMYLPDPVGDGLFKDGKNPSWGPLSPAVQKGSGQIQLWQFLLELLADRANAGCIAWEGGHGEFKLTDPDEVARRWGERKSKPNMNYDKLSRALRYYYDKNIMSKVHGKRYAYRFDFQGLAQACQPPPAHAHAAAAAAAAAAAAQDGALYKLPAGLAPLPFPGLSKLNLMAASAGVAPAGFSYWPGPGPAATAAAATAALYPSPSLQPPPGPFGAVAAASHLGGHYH
The settings on record: protein: recombinant; tags: N-terminal GST; dsDNA, one strand shown. A digest of the protocol: as §1

The target of assay [11] is ETV5 (Homo sapiens, UniProt P41161 1-510). The settings on record: protein: recombinant; tags: N-terminal GST; dsDNA, one strand shown. Put shortly: as §1
Chain of ETV5 (P41161 whole entry): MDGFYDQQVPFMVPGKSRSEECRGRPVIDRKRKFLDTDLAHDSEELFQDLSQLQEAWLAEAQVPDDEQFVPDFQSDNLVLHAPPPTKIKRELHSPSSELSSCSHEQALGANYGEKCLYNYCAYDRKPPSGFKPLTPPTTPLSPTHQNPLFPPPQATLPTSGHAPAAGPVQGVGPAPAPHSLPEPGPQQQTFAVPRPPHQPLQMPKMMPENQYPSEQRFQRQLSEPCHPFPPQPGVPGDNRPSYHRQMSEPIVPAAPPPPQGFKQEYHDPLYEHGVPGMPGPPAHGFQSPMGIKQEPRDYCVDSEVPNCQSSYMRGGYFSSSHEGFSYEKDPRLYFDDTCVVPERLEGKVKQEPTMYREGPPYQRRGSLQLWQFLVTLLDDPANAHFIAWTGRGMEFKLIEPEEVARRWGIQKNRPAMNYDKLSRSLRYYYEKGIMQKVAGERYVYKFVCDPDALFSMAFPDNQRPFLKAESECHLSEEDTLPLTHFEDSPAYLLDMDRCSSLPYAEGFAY
The target of assay [12] is HSF1 (Homo sapiens, UniProt Q00613 1-529). The settings on record: protein: recombinant; tags: N-terminal GST; chain copies: 3; dsDNA, one strand shown. Put shortly:
as §1

The target in assay [13] is T8, SPIC (Homo sapiens, UniProt Q8N5J4 1-248).
T8 sequence: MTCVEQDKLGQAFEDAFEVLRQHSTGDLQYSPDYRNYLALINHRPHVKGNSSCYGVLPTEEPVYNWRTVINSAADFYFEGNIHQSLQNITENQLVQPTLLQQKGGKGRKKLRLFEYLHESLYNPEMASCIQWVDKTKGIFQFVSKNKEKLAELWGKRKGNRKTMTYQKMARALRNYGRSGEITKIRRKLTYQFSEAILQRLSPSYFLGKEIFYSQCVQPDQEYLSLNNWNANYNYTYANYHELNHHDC
The settings on record: protein: recombinant; tags: N-terminal GST; dsDNA, one strand shown. Put shortly: as §1

For assay [14], the target named is ELF4 (Homo sapiens, UniProt Q99607 1-663). The settings on record: protein: recombinant; tags: N-terminal GST; dsDNA, one strand shown. A digest of the protocol:
as §1

For assay [15], the target named is T9, ELK4 (Homo sapiens, UniProt P28324-2 1-405).
T9 sequence: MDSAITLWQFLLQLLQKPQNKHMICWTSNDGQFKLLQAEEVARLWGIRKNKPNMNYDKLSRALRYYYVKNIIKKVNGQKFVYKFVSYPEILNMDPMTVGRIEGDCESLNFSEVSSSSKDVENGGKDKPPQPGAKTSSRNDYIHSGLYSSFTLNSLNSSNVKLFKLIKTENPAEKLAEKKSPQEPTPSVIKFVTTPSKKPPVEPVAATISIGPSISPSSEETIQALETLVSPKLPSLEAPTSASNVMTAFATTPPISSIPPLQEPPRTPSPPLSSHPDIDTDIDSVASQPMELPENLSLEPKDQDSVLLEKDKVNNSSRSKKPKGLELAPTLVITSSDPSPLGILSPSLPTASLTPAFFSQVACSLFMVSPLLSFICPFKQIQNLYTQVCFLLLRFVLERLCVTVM
The settings on record: protein: recombinant; tags: N-terminal GST; dsDNA, one strand shown. Put shortly:
as §1

The target of assay [16] is T10, ETV2 (Homo sapiens, UniProt O00321 1-342).
T10 sequence: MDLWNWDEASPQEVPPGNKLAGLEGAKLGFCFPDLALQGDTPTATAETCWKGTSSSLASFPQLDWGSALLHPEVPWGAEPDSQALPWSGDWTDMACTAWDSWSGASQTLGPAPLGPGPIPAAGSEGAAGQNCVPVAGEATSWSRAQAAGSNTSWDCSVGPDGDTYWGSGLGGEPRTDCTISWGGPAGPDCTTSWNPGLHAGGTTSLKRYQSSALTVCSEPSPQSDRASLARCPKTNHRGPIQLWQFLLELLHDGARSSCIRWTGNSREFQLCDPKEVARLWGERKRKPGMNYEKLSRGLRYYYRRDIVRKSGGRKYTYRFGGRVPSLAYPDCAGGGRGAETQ
As to conditions: protein: recombinant; tags: N-terminal GST; dsDNA, one strand shown. A digest of the protocol: as §1

The target of assay [17] is T11, ELF3 (Homo sapiens, UniProt P78545 1-371).
T11 sequence: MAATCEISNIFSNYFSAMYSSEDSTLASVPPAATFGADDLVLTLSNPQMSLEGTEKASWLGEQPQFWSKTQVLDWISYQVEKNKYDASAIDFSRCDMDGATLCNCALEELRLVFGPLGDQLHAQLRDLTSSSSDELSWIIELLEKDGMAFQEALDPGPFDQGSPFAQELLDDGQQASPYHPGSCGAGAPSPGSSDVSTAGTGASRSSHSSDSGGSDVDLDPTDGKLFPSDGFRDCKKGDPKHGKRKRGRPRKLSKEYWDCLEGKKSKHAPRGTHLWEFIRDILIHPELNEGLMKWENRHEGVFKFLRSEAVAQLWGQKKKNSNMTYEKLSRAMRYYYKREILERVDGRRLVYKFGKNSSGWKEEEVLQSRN
As to conditions: protein: recombinant; tags: N-terminal GST; dsDNA, one strand shown. A digest of the protocol: as §1

Assay [18] concerns the target ETV1 (Homo sapiens, UniProt P50549 1-477). The settings on record: protein: recombinant; tags: N-terminal GST; dsDNA, one strand shown. A digest of the protocol: as §1

Chain of ETV1 (P50549 whole entry): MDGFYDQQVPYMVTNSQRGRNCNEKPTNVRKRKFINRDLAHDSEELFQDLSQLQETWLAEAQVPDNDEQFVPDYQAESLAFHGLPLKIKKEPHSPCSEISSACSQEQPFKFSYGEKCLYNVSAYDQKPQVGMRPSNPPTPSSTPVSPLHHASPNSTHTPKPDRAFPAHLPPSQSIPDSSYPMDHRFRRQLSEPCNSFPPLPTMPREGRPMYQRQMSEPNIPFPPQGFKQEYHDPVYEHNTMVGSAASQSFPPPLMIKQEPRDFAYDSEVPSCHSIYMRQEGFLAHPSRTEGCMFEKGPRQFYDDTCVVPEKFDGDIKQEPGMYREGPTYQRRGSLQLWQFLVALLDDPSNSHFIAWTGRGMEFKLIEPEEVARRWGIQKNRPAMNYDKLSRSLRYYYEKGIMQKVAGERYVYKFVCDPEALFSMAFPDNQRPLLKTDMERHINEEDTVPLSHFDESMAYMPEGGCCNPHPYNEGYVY
Chain of ELF4 (Q99607 whole entry): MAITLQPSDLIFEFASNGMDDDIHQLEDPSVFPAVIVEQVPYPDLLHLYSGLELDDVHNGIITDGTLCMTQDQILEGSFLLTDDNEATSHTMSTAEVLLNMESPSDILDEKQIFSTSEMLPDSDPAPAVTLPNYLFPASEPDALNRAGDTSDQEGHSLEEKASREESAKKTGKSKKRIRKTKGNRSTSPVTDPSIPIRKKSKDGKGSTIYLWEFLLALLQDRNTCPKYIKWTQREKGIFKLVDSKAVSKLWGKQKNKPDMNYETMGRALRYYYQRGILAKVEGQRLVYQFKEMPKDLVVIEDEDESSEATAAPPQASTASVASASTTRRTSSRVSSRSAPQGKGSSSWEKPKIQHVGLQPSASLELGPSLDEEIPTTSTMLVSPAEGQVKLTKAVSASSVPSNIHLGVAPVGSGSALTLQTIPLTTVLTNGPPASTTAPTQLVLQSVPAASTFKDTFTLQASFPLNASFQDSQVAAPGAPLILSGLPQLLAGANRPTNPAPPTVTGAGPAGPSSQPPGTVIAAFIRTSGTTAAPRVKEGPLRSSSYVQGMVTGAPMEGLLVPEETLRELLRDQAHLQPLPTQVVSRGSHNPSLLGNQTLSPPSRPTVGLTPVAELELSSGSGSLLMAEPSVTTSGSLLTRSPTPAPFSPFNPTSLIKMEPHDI
Chain of HSF1 (Q00613 whole entry): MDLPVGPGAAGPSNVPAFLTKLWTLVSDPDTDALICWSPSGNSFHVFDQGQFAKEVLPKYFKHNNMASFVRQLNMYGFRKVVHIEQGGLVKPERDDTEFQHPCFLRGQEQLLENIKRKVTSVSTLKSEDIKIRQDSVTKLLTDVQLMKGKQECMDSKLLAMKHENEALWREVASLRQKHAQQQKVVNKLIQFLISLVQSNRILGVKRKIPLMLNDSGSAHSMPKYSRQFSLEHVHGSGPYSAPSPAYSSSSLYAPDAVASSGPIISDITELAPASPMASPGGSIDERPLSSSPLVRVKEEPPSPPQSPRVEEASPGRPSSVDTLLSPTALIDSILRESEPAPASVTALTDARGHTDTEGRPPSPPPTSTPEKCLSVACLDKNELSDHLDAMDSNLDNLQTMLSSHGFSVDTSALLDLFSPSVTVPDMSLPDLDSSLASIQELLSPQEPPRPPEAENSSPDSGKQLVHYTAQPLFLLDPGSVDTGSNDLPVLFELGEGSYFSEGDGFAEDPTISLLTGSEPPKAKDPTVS

For GTACAT, the binding signal in assay [1] is 1.4 fold enrichment (6-mer frequency, TF over GST control); in [2], 1.35 fold enrichment (6-mer frequency, TF over GST control); in [3] it was 1.17 fold enrichment (6-mer frequency, TF over GST control); in assay [4], 1.35 fold enrichment (6-mer frequency, TF over GST control); in [5] it was 1.36 fold enrichment (6-mer frequency, TF over GST control); in assay [6] it was 1.26 fold enrichment (6-mer frequency, TF over GST control). Besides, the binding signal in assay [7] was 1.28 fold enrichment (6-mer frequency, TF over GST control); in [8], 1.36 fold enrichment (6-mer frequency, TF over GST control); in assay [9], 1.44 fold enrichment (6-mer frequency, TF over GST control); in assay [10], 1.35 fold enrichment (6-mer frequency, TF over GST control); in [11], 1.37 fold enrichment (6-mer frequency, TF over GST control); in assay [12], 1.04 fold enrichment (6-mer frequency, TF over GST control). The binding signal in assay [13] was 1.36 fold enrichment (6-mer frequency, TF over GST control); in [14], 1.36 fold enrichment (6-mer frequency, TF over GST control); in assay [15], 1.23 fold enrichment (6-mer frequency, TF over GST control); in assay [16], 1.22 fold enrichment (6-mer frequency, TF over GST control); in [17], 1.28 fold enrichment (6-mer frequency, TF over GST control); in [18], 1.24 fold enrichment (6-mer frequency, TF over GST control).
